Screening data as filed in PubChem BioAssay.
TDP1 cell noCPT = qHTS for Inhibitors of human tyrosyl-DNA phosphodiesterase 1 (TDP1): qHTS in cells in absence of CPT | DT40 Tdp1-/- hTDP1 cells, no CPT, ATP luminescence, 48 h | Potency, µM (doses to about 46.2 µM), inactives show top-dose activity change, negative = growth inhibition, hits mostly inhibitors | 15% of 420,000 active; also: potency is read from the fitted curve at half-maximal effect; nearly all actives have a fitted effect of over 55% in size
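Cells were dispensed at 400 per well, compounds added by pin tool, plates incubated ≥48 hr at 37 °C, then CellTiter-Glo added for 30 min at room temperature before luminescence reading. Line: DT40 Tdp1-/- complemented with hTDP1; camptothecin omitted.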
TDP1 cell CPT = qHTS for Inhibitors of human tyrosyl-DNA phosphodiesterase 1 (TDP1): qHTS in cells in presence of CPT; chicken DT40 Tdp1-/-;hTDP1 cells + 20 nM CPT, ATP luminescence, 48 h; Potency, µM (top dose mostly 46.2 µM), for inactives: at the highest dose activity change, negative = growth inhibition, hits mostly inhibitors; 12% of 420,000 active; AID 686979, 2013; also: potency is read from the fitted curve at half-maximal effect; nearly all actives have a fitted effect of over 55% in size
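Chicken DT40 Tdp1-/- cells stably complemented with human TDP1 were seeded at 400 cells/well in medium containing 20 nM camptothecin, exposed to pin-transferred compounds, and grown at 37 °C for at least 48 hr. Viability was read as ATP luminescence.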
HT1080 IDH1KD tx = qHTS for induction of synthetic lethality in tumor cells producing 2HG: qHTS for the HT-1080-IDH1KD cell line; HT-1080 IDH1 knockdown viability, ATP luminescence, 48 h; Potency, µM (series often up to 46.1 µM), inactives show at the highest dose activity, negative = toxicity, usual class: cytotoxic; 2% of 360,000 active;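 also: potency is read from the fitted curve at half-maximal effect; 0% = DMSO wells and -100% = cell-free medium wells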
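CellTiter-Glo luminescence after 48 h compound exposure at 37 degrees C of IDH1-knockdown HT-1080 cells in 5% FBS RPMI. %Activity scaled between DMSO wells and cell-free media wells, with curves fitted and assigned curve classes.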
IL-1B inflam inh = qHTS for Inhibitors of Inflammasome Signaling: IL-1-beta AlphaLISA Primary Screen. THP-1 LPS/ATP IL-1B secretion, AlphaLISA, 16 h; hits give low values. activity change, % at 57.5 µM. 4.7% of 360,000 active. AID 743279, 2014; in the data active = activity change below about -50%; inconclusive = mostly about -30% to -49%
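THP-1 cells pretreated 1 hr with compounds (up to 57.5 uM final), then stimulated with LPS (250 ng/mL final) plus ATP (1.25 mM final); secreted IL-1B measured by AlphaLISA after 16 hr, decreased signal indicating inhibition.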
HT1080-NT tox = qHTS for induction of synthetic lethality in tumor cells producing 2HG: qHTS for the HT-1080-NT fibrosarcoma cell line. HT-1080-NT fibrosarcoma viability, CellTiter-Glo ATP luminescence, 48 h. Potency, µM (titrated, usually from 46.1 µM), without a hit: top-dose activity, negative = less viability, hits mostly cytotoxic. 1.6% of 360,000 active. AID 686970, 2013;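 also: NT is the 2HG producing partner of a matched IDH1 knockdown line; potency is read from the fitted curve at half-maximal effect; 0% = DMSO-treated cells and -100% = media-only wells without cells; nearly all actives have a fitted effect of over 55% in size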
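Read-out is CellTiter-Glo luminescence after 10 minutes at room temperature, following 48 hours' compound treatment of HT-1080-NT cells (750 cells/well, RPMI, 5% FBS, 37 degrees C).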
* hit, by the source's call; ? = inconclusive; . = not tested or not shown; ! = not active in a repeat; [ ] = remark or other dose. The list is not random: actives were taken first. Their share in the collection is about 19%. Unless noted, calls follow the shape of the dose curve; as a rule, active = well fitted curve in the direction sought with a large enough effect; inconclusive = small, poorly fitted or top-dose-only effect, or another doubt; inactive = no such curve, though single readings can be large; an effect the other way counts as inactive or inconclusive. Unless noted, % is scaled to controls: 0 for no effect and ±100 for the full control effect.

SMILES | TDP1 cell noCPT | TDP1 cell CPT | HT1080 IDH1KD tx | IL-1B inflam inh | HT1080-NT tox
Cc1c(C(=O)N2CC(C)OC(C)C2)[nH]c2ccc(Br)cc12 (centres undefined) | ? | ? | -24% | 2 | -12%
COc1ccc(OC)c(CNC(=O)CCn2c(=O)c3cccn3c3ccc(F)cc32)c1 | ? | ? | 0% | 23 | 4%
COCCC(=O)N1CCC(Oc2ccc(C(=O)N3CCCC(CCCO)C3)cc2)CC1 (centres undefined) | -7% | -18% | 8% | 4 | 5%
CCOC(=O)Cn1c(=N)n(Cc2ccc(C(C)(C)C)cc2)c2ccccc21 | 13µM* | ? | . | . | .
CCc1ccccc1NC(=O)c1noc(C(C)C)c1[N+](=O)[O-] | ? | 15µM* | ? | ? | ?
CCCCCCCCCCCCCCCC[N+](C)(C)CC | 0.52µM*! | 1µM* | 16µM* | -1 | 16µM*
O=C(/C=C/c1ccccc1)CCN1CCCCC1 | 0.92µM* | 1.2µM* | ? | -90* | ?
CCCCNC(=O)c1onc(CSc2ccccn2)c1C(=O)NCCCC | ? | ? | 2% | ? | -4%
Cc1nc(-c2ccc(C)c(N3CCN(C(=O)Nc4ccc(Br)cc4)CC3)c2)no1 | 21µM* | ? | . | . | .
COc1cc(C(C)=O)ccc1OCC(=O)Nc1cc(C)on1 | -10% | -5% | 13% | -3 | 0%
O=C(CCC(=O)N(c1ccc(F)cc1)C(C(=O)NC1CCCC1)c1ccncc1)Nc1cccnc1 (centres undefined) | -14% | 11% | 4% | 5 | 7%
CC(C)CNC(=O)c1cccc(NC(=O)Cc2ccc(Br)cc2)c1 | ? | ? | -1% | -8 | 2%
CC(C)(C)NS(=O)(=O)c1ccc(NC(=S)NC(=O)C2CCC2)cc1 | ? | ? | -21% | 3 | -14%
Cc1ccc(N2CCN(S(=O)(=O)c3c(C)nc4scc(C)n4c3=O)CC2)c(C)c1 | ? | ? | -2% | 62 | -2%
COc1ccc(S(=O)(=O)N2CCOC23CCN(S(=O)(=O)c2ccc(F)cc2C)CC3)cc1 | 23µM* | ? | -17% | -3 | -6%
COc1cccc(CNC(=O)c2c(OC)cc(=O)n3c2CCN(C(=O)c2cc(C)ccc2C)CC3)c1 | -3% | 14% | . | . | .
Nc1nnnn1/N=C/c1ccccc1C(F)(F)F | 18µM* | 12µM* | 10% | 0 | 13%
COc1ccc(-c2cc(OC(=O)c3ccc(F)cc3)c3c(C)oc(C)c3c(=O)c2)cc1OC | ? | 18µM* | . | . | .
Cc1noc(C)c1CC(=O)NCC1Cc2cc(-c3cccc(OC(F)(F)F)c3)ccc2O1 (centres undefined) | 10µM* | ? | . | . | .
COC(=O)c1ccc(/C=C/C(=O)OCC(=O)Nc2cc(C)on2)cc1 | 2% | 0% | 18% | -7 | 2%
CCCCNCCCOc1cccc(Cl)c1Cl | ? | 15µM* | ? | -64* | ?
CN(C)CCCNC(=O)c1cccc(-c2cnc3cccnn23)c1 | 2% | 1% | 3% | 0 | ?
O=S(=O)(Cc1ccccc1)CS(=O)(=O)Cc1ccccc1 | -16% | 21% | -9% | -19 | 1%
COc1ccccc1N1CCN(Cc2nc(N)nc(Nc3ccc(C)c(Cl)c3)n2)CC1 | 9.2µM* | 15µM* | ? | -15 | ?
